Assays:
ETS1 = target: T1, ETS1 (UniProt P14921); experiment: ETS1 binding intensity (PBM fluorescence), ETS1 alone (arbitrary fluorescence units); higher = stronger binding; conditions: ETS1 concentration 1 nM; RUNX1 concentration 0 nM
T1 sequence: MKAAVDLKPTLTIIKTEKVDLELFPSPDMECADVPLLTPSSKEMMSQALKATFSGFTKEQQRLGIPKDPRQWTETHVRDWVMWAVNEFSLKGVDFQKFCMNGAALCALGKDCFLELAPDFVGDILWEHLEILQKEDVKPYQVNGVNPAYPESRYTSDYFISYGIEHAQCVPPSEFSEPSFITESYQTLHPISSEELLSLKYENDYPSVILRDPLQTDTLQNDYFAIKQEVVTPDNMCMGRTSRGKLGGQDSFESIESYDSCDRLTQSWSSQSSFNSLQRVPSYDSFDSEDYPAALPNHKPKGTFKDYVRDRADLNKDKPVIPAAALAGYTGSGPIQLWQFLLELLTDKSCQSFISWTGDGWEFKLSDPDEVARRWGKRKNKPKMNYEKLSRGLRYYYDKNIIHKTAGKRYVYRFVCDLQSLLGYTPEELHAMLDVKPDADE

RUNX1 [1] = target: RUNX1 (UniProt Q01196); experiment: RUNX1 binding intensity (PBM fluorescence), RUNX1 alone (arbitrary fluorescence units); higher = stronger binding; conditions: RUNX1 concentration 2 nM; ETS1 concentration 0 nM
RUNX1, sequence (Q01196 whole entry): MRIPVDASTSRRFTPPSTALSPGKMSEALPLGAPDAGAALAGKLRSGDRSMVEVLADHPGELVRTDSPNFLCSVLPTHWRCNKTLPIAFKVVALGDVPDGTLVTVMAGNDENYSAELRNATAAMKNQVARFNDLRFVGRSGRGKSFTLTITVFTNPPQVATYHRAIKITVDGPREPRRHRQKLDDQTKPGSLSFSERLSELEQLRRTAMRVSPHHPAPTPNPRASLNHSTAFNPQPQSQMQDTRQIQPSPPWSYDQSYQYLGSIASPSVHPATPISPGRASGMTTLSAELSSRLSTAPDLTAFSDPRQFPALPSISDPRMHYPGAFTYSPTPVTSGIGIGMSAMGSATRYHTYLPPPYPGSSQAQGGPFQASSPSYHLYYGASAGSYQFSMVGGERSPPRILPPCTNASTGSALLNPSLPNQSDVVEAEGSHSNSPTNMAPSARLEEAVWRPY
Procedure: (§1)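 Cooperative gcPBM on 36-bp genomic probes with neighbouring ETS1 and RUNX1 sites. Recombinant human RUNX1 (2 nM) was incubated alone or with ETS1 (25 nM) and detected with anti-RUNX1 antibody plus Alexa488 secondary. Values are medians over 4 replicate spots; the RUNX1+ETS1 data were normalised to the RUNX1-only data. The probes sit in constant array flanks that are not printed.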

RUNX1 [2] = target: RUNX1 (UniProt Q01196); experiment: RUNX1 binding intensity (PBM fluorescence) in presence of ETS1, normalised to RUNX1-only experiment (arbitrary fluorescence units); higher = stronger binding; conditions: RUNX1 concentration 2 nM; ETS1 concentration 25 nM
Procedure: as §1
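For RUNX1 binding intensity (PBM fluorescence) in presence of ETS1, normalised to RUNX1-only experiment in this document: Full-length recombinant human ETS1 or RUNX1 bound to double-stranded 36-bp genomic probes on microarrays, detected by protein-specific primary antibody and Alexa488 secondary, spot fluorescence as median of four replicate spots.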
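For RUNX1 binding intensity (PBM fluorescence), RUNX1 alone in this document: Full-length recombinant human RUNX1 bound to double-stranded 36-bp genomic probes on a high-density microarray, scored as Alexa488 fluorescence per spot via anti-RUNX1 antibody, median of four replicate spots.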

Sequence | ETS1 binding intensity (ETS1) | RUNX1 binding intensity (RUNX1 [1]) | RUNX1 binding intensity (RUNX1 [2])
GGGACAGACTCTCCAGGATGTGGTTGGATTTTGGGC | 1520 | 754 | 1040
ACTTACTTCCCGACGTCACAGCCACCGAAACCACAG | 468 |  | 2090
CTGGGCGTGGGCTTCCTGCGGCTGAGTGGCAGCTTC |  |  | 997
GCCACCTCTTCCTGTGTTGCAAACCACAGGTCCACC | 805 |  | 5050
AACAGGAAGTGGTCTTAGAGATCATGCGGTTCAGAG | 2220 |  | 2350
TTTATCATGAATGCAGGATGTGGGCAGACTCACAGC | 2590 |  | 1280
ACCTTGCCTAGAGGAAGTGGTTTTTCGAATCTGAGT | 2070 |  | 1540
CCCACTGCGCCAGGATGTGGTCAGGTCGGTGACGTT | 1560 |  | 3410
TGGGCAGGAAGTGGTATCTGATTGTGGTTTTGATTT | 3960 |  | 8180
CTGAGCCGGATGTTACTGGTTAGTGGTTTTCTTTAT | 3290 |  | 1560
CCCGCTCACGCCGGAAGTGGTTTGCGTTTTCAAGAT | 14400 |  | 7390
CCACCTCCTCCGGACGCCGCCCGCAACTGAGCATGC |  |  | 1230
TGCTGCAGCGGCGCTTCCTGGTGGTCAGGGCGCCAT |  |  | 924
AACTGGGCGGAAAGAACGGCTAACCGCAAGCTGCCG | 429 |  | 23900
GCATTTACGGGCAGGAAATGAAACCACAGAGTACAA | 5420 |  | 3610
GAGGGGGAGGTTTCCGGGGCCTGTGGTTACTACACT | 438 |  | 1910
AATCTGAAACAGGAAATAAGTCTGTGGTTGTGTGTT | 7070 |  | 1540
CAGAGCAGAGAGGAAGTGGTGGTGGCCACAGTCCCA | 1760 |  | 1220

— the supplement of paper PMC10681739
